PERK inhibitor: blocks human PERK kinase; Q9NZJ5; CHO PERK-DD fusion, SEAP luminescence translation reporter; inhibition, % at 5.6 µM; 0.17% of 220,000 active;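 active = inhibition above the mean inhibition of all tested compounds plus 3 SD, set separately per screening campaign, cut at about 2.9% in these data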;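 also: PERK kinase domain activated by AP20187 dimerizer at 100 nM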
PfM18AAP inh-1: blocks P. falciparum M18 aspartyl aminopeptidase; recombinant PfM18AAP, H-Glu-NHMec fluorogenic cleavage; inhibition, % at 7.35 µM; 1.2% of 290,000 active;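 active = inhibition above the campaign mean inhibition over all tested compounds plus 3 SD, cut at about 28% in these data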
eIF4E 4G PPI: blocks eIF4E binding to eIF4G; inhibition, % at 21.7 µM; 0.37% of 220,000 active; P63073+Q04637; TR-FRET eIF4E-eIF4GI(517-606) binding, 2 h;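 active = inhibition above about 30%, limit read from the data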
PABP FP inh: PABP-poly(A) binding inhibition; 1% of 290,000 active; inhibition, % at 35 µM; PABP-poly(A) RNA binding, fluorescence polarization; P11940; AID 2014;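 also: calls also rest on retests at 20 µM and on dose response follow-up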
PABP1 MLLE inh: inhibitors of microRNA-mediated deadenylation, human PABP1 MLLE binding. 0.36% of 360,000 active. inhibition, % at 20 µM. GST-MLLE / FITC-PAM2 fluorescence polarization. AID 588489. P11940; in the data active = inhibition above about 35%, passing the limit was not always enough
eIF4H FP inh: inhibitors of RNA binding by human eIF4H. Q15056. eIF4H fluorescence polarization binding assay. inhibition, % at 35 µM. 0.94% of 290,000 active;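 also: calls also rest on retests at 20 µM and on dose response follow-up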
PfM18AAP inh-2: PfM18AAP inhibition, confirmation. recombinant PfM18AAP, H-Glu-NHMec fluorogenic cleavage. 28% of 2,400 active. shares compounds with PfM18AAP inh-1. inhibition, % at 7.35 µM;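 active = mean inhibition over replicate wells above the hit cutoff set for the earlier primary screen, cut at about 29% in these data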
CTSL1 counter: counter-screen for PFM18AAP inhibitors: confirmation of human cathepsin L inhibitors; shares compounds with PfM18AAP inh-1; purified cathepsin L1, Z-Leu-Arg-MCA fluorescence; inhibition, % at 5.96 µM; 2,400 tested, under 10 active; AID 2178;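 active = average inhibition across replicates above the hit cutoff set in the earlier primary screen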
Large screens that a line does not name were inactive (follow-up assays come after a bar, where shown). Only some compounds are listed: those with a hit (about 2.4% of all), similar ones and a draw of the others. Unless noted, no rule for the calls is given here.

CC(=O)Nc1ccc(C2=NNC(=NCC3CCCO3)SC2)cc1 (centres undefined)	none
Cc1cc(C)nc(SCNC(=O)c2ccc(F)cc2)n1	PfM18AAP inh-1 50 | PfM18AAP inh-2 inactive | CTSL1 counter inactive
Cc1ccc(C(=O)Nc2cccnc2)cc1Cl	none (no result: PERK inhibitor, eIF4E 4G PPI)
COc1cccc(OC)c1OCc1cc(C2C3CCCC=C3C(C#N)=C(N)C2(C#N)C#N)c(C)cc1C (centres undefined)	PfM18AAP inh-1 36.2 | PfM18AAP inh-2 inactive | CTSL1 counter inactive
CC(CC(=O)NCc1ccccc1)C1CCCO1 (centres undefined)	none
CCCCc1nnc(NC(=O)c2ccc(OCc3c(C)noc3C)cc2)s1	none (no result: PERK inhibitor, PfM18AAP inh-1, eIF4E 4G PPI, PABP FP inh, eIF4H FP inh)
O=S(=O)(c1ccc(NC(=S)N2CCN(c3ccc(O)cc3)CC2)cc1)N1CCOCC1	PfM18AAP inh-1 34 | PfM18AAP inh-2 inactive | CTSL1 counter inactive
COc1ccc(CNC(=O)c2ccc3c(c2)N(C)C(=O)CS3=O)cc1 (centres undefined)	PfM18AAP inh-1 47 | PfM18AAP inh-2 inactive | CTSL1 counter inactive
CCOC(=O)N1CCN(c2ccc(O)cc2)CC1	PfM18AAP inh-1 38.8 | PfM18AAP inh-2 inactive | CTSL1 counter inactive
O=C(C(Cc1ccccc1)n1cccc1)N1CCN(c2ccccc2)CC1 (centres undefined)	none
COc1ccc(CN(Cc2cc3cccc(C)c3n3nnnc23)C(=O)N2CCOCC2)cc1	none
C=CCN=c1scc(-c2ccco2)n1/N=C/c1ccc(O)c(O)c1O	PfM18AAP inh-1 45, PABP FP inh 42, eIF4H FP inh 92 | PfM18AAP inh-2 inactive | CTSL1 counter inactive
O=C(CSc1ccccn1)N1CCN(c2ccc(Cl)cc2)CC1	PfM18AAP inh-1 32.7 | PfM18AAP inh-2 inactive | CTSL1 counter inactive
O=C(Nc1ccc([N+](=O)[O-])cc1)Nn1cnnc1	PfM18AAP inh-1 80.7 (no result: PERK inhibitor, eIF4E 4G PPI) | PfM18AAP inh-2 71.7 | CTSL1 counter inactive
Nc1nncn1C(=O)c1cc(Br)ccc1Cl	PfM18AAP inh-1 46 | PfM18AAP inh-2 48 | CTSL1 counter inactive
O=c1oc2c(-c3ccc([N+](=O)[O-])cc3)cc(O)cc2s1	PfM18AAP inh-1 32.7 | PfM18AAP inh-2 inactive | CTSL1 counter inactive
O=C(O)c1ccccc1NS(=O)(=O)c1cccc(C(F)(F)F)c1	none
Cc1ccc(OCC(=O)Nc2nc(C)c(Cl)cc2Cl)c([N+](=O)[O-])n1	none (no result: PERK inhibitor, PfM18AAP inh-1, eIF4E 4G PPI, PABP FP inh, eIF4H FP inh)
COc1ccc(CCN2CCCn3c2nc2c3c(=O)n(CC(C)C)c(=O)n2C)cc1OC	none (no result: PERK inhibitor, eIF4E 4G PPI)
O=C(Nc1cc(C(F)(F)F)cc(C(F)(F)F)c1)Nc1cnn(-c2ccc([N+](=O)[O-])cc2)c1C(F)(F)F	none
O=C(CCCN1C(=O)/C(=C\c2ccco2)SC1=S)Nc1ccc(O)cc1C(=O)O	none (no result: PERK inhibitor, eIF4E 4G PPI, PABP FP inh, eIF4H FP inh)
S=c1[nH]c(-c2ccccc2)cn1/N=C/c1ccncc1	PfM18AAP inh-1 51.3 | PfM18AAP inh-2 42.7 | CTSL1 counter inactive
COc1ccc(CNC(=O)CSc2ncn[nH]2)cc1OC	PfM18AAP inh-1 34 (no result: PERK inhibitor, eIF4E 4G PPI) | PfM18AAP inh-2 inactive | CTSL1 counter inactive
NC(=S)N/N=C/c1cccc(/C=N/NC(N)=S)c1	none
CCN(CC)C(=O)CSc1nnc(SCc2ccc(Cl)cc2)s1	none
COC(=O)c1nc(NNC(=O)c2ccccc2)sc1-c1ccccc1	PfM18AAP inh-1 46 (no result: PERK inhibitor, eIF4E 4G PPI) | PfM18AAP inh-2 inactive | CTSL1 counter inactive
CNC(=S)NNC(=O)c1sccc1C	PfM18AAP inh-1 35.4 | PfM18AAP inh-2 inactive | CTSL1 counter inactive
C[n+]1ccc(CC2C(=[N+]([O-])[O-])C=Nc3ncnn32)cc1 (centres undefined)	PfM18AAP inh-1 31.8 | PfM18AAP inh-2 inactive | CTSL1 counter inactive
Cc1cccc(C(=O)NC2CC3CCCC(C2)N3Cc2ccccc2)c1 (centres undefined)	none (no result: PERK inhibitor, eIF4E 4G PPI)
CCOC(=O)c1c(C)[nH]c(C(=O)OCC(=O)N2CCN(S(=O)(=O)c3ccc(C)cc3C)CC2)c1C	none (no result: PERK inhibitor, PfM18AAP inh-1, eIF4E 4G PPI, PABP FP inh, eIF4H FP inh)
O=C(Nn1cnnc1)C(c1ccccc1)c1ccccc1	PfM18AAP inh-1 43 | PfM18AAP inh-2 inactive | CTSL1 counter inactive
Cc1cccc(N/N=C/c2ccc(O)c(O)c2O)c1	PfM18AAP inh-1 36.1 | PfM18AAP inh-2 inactive | CTSL1 counter inactive
Cc1ccc(-n2c(O)c(/C=N/c3ncn[nH]3)c3ccccc3c2=O)cc1	PfM18AAP inh-1 37 | PfM18AAP inh-2 inactive | CTSL1 counter inactive
CCN(CC)CCNC(=O)c1cc(-c2ccc(Br)s2)nc2ccccc12	none (no result: PERK inhibitor, eIF4E 4G PPI)
CC1(C)C2([N+](=O)[O-])CN3CC1([N+](=O)[O-])CN(C2)C3c1ccc(O)c(O)c1 (centres undefined)	PfM18AAP inh-1 77.0 | PfM18AAP inh-2 84.2 | CTSL1 counter inactive
O=C(CCc1ccccc1)OCC(=O)c1ccc([N+](=O)[O-])cc1	PfM18AAP inh-1 46 | PfM18AAP inh-2 inactive | CTSL1 counter inactive
Cc1cc(NC(=O)CSc2nnc(Cc3ccccc3)o2)no1	PfM18AAP inh-1 40 | PfM18AAP inh-2 inactive | CTSL1 counter inactive
CCOC(=O)C1C(=O)C=C(c2cccs2)CC1c1ccccc1 (centres undefined)	PfM18AAP inh-1 56 | PfM18AAP inh-2 inactive | CTSL1 counter inactive
COc1cc(CNc2ccc(CNc3ncn[nH]3)cc2)ccc1OCc1ccccc1	PfM18AAP inh-1 46.6 | PfM18AAP inh-2 inactive | CTSL1 counter inactive
O=S(=O)(Nc1ccc(Cl)cc1)c1ccc(N2CCOCC2)c(NC(=S)NCCN2CCOCC2)c1	PfM18AAP inh-1 44.7 | PfM18AAP inh-2 inactive | CTSL1 counter inactive
CCCCC(CCC(=O)Nc1ccc(C(=O)OC)cc1)C(=O)O (centres undefined)	none
CC1(C(=O)Nc2ccc(Cl)c(C(F)(F)F)c2)Cc2c(-c3ccc(C(N)=O)cc3)ccnc2O1 (centres undefined)	none (no result: PERK inhibitor, PfM18AAP inh-1, eIF4E 4G PPI, PABP FP inh, eIF4H FP inh)
CCN(CC)C(=O)[C@H]1CC(CC(=O)NCCCn2ccnc2)C(=O)N2CCc3c([nH]c4ccccc34)[C@]12C (some centres undefined)	none (no result: PERK inhibitor, PfM18AAP inh-1, eIF4E 4G PPI, PABP FP inh, eIF4H FP inh)
Cc1[nH]n(-c2ccccc2)c(=O)c1C(c1cccc([N+](=O)[O-])c1O)c1c(C)[nH]n(-c2ccccc2)c1=O	none
O=C(Cc1ccccc1)NN1C(=O)/C(=C/c2ccc(C(=O)O)cc2)SC1=S	PfM18AAP inh-1 34 | PfM18AAP inh-2 inactive | CTSL1 counter inactive
Cc1ccc(N2C(=N)SCC2=O)cc1Cl	none
CC1CCCN(C(=O)COC(=O)CNC(=O)c2sc3ccccc3c2Cl)C1 (centres undefined)	none (no result: PERK inhibitor, PfM18AAP inh-1, eIF4E 4G PPI, PABP FP inh, eIF4H FP inh)
CCC(C)(C)n1nnnc1CN(Cc1cc2cc(OC)c(OC)cc2[nH]c1=O)C1CCCC1	PfM18AAP inh-1 33 | PfM18AAP inh-2 inactive | CTSL1 counter inactive
N=c1c(S(=O)(=O)c2ccccc2)cc2c(=O)n3ccccc3nc2n1CCCN1CCOCC1	PfM18AAP inh-1 34 (no result: PERK inhibitor, eIF4E 4G PPI) | PfM18AAP inh-2 inactive | CTSL1 counter inactive
COc1cccc(C(C)NC(=O)Cc2cccs2)c1 (centres undefined)	none (no result: PERK inhibitor, eIF4E 4G PPI)
